Compound activity as filed in PubChem BioAssay.
An excerpt weighted towards active compounds, which were near 1.1% of everything screened.
NR5A2 inv ag: NR5A2 inverse agonism in reporter assay; O00482; HEK293T StAR-luciferase reporter, LRH-1 transfected, 24 h; inhibition, % at 3.6 µM; actives 0.13% (n = 360,000); AID 602396;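 active = inhibition above the mean inhibition of all tested compounds plus 3 SD, cut at about 73% in these data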;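 also: 0% = DMSO wells and 100% = reporter-only cells lacking LRH-1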
COUP-TFII inh: inhibitors of human COUP-TFII (NR2F2) | P24468 | HEK293T NGFI-A luciferase reporter, luminescence | inhibition, % at 8.6 µM | actives 0.7% (n = 370,000);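 active = inhibition above a per-plate cutoff, mean inhibition of test wells between control levels plus 3 SD, cut at about 38% in these data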;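 also: cells cotransfected with COUP-TFII expression vector driving the NGFI-A reporter; 0% = median of COUP-TF2 test wells and 100% = reporter-only cells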
Target sequence (P24468 whole entry, looked up): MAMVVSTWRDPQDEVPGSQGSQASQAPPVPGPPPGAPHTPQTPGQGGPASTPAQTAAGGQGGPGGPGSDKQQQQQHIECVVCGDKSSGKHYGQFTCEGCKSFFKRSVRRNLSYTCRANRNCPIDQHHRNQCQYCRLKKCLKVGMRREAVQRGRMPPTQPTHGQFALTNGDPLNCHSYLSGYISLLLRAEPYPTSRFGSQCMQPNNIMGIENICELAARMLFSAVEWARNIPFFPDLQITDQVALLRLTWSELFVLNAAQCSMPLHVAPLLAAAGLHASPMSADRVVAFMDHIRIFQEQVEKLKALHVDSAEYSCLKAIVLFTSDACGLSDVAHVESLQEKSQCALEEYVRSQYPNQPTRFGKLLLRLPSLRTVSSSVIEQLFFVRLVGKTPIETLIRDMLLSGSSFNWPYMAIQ
SRC2 inh: inhibits human steroid receptor coactivator 2 | actives 0.17% (n = 370,000) | inhibition, % at 9 µM | AID 651957 | HEK293 GAL4-SRC2 luciferase reporter, luminescence;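 active = inhibition above the mean inhibition of all tested compounds plus 3 SD, set per campaign, cut at about 52% in these data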;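 also: 0% = DMSO treated cells and 100% = cells given Gossypol at 36 µM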
SRC3 inh: human NCOA3 inhibition; Q9Y6Q9; HEK293 GAL4-SRC3 luciferase reporter, luminescence; inhibition, % at 3.6 µM; actives 0.17% (n = 360,000); AID 588352;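 active = inhibition above a per-campaign cutoff, the mean of all compounds plus 3 SD, cut at about 60% in these data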;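 also: 0% = DMSO-treated cells and 100% = gossypol-treated cells at 36 µM; higher means less SRC3-driven luciferase light from the GAL4 reporter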
SRC1 inh: inhibitors of human steroid receptor coactivator 1 (SRC1). inhibition, % at 3.6 µM. HEK293 GAL4-SRC1 luciferase reporter, luminescence. Q15788. actives 0.12% (n = 360,000);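 active = inhibition above the campaign mean plus 3 SD, with each screening campaign given its own cutoff, cut at about 60% in these data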;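 also: 0% = DMSO treated cells and 100% = gossypol at 36 µM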
GalR3 antagonist: human GalR3 antagonism; O60755; HEK293 GalR3-CNG cAMP membrane potential fluorescence; galR3 body fused to GalR1 C-terminus; inhibition, % at 3 µM; actives 0.44% (n = 360,000); AID 651719;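 active = inhibition above the screen-wide average plus 3 SD, cut at about 13% in these data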;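 also: forskolin and galanin both at EC90 stimulate the cells; cAMP rise reported by CNG channel membrane potential dye signal; 0% = forskolin plus galanin with DMSO and 100% = forskolin alone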
Target sequence (O60755 1-299 limits assumed): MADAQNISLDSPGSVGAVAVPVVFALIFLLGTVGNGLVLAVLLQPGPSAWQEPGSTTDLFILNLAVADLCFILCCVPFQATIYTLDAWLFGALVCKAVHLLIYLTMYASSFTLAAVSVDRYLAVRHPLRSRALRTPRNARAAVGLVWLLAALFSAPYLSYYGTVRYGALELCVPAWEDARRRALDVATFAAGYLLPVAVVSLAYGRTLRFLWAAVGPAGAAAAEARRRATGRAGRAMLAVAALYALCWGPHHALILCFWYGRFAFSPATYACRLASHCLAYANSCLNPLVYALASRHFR
GalR3 conf: confirmation of human galanin receptor 3 antagonists | shares compounds with GalR3 antagonist | HEK293 GalR3 CNG cAMP biosensor, membrane potential fluorescence; galR3 fused to GalR1 carboxy tail; challenged with forskolin and galanin at EC90 | inhibition, % at 3 µM | actives 59% (n = 1,600);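 active = inhibition above the primary screen's cutoff, the mean inhibition of all screened compounds plus 3 SD, cut at about 13% in these data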;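 also: 0% = forskolin plus galanin and 100% = forskolin alone with DMSO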
CNG parental: parental cell agonism counter-screen for GalR3 antagonists | activation, % at 3 µM | actives 10% (n = 1,600) | HEK293-CNG parental cells, cAMP membrane potential fluorescence; normalised: DMSO wells 0%, forskolin wells 100% | shares compounds with GalR3 antagonist; in the data active = activation above about 1.3%
VP16 Luc counter: VP16 inhibition counter-screen for COUP-TFII. shares compounds with COUP-TFII inh. HEK293 Gal4-VP16 luciferase reporter, luminescence. inhibition, % at 8.5 µM. actives 25% (n = 2,500); in the data active = inhibition above about 13%
COUP-TFII conf: confirmation of human COUP-TFII (NR2F2) inhibitors; shares compounds with COUP-TFII inh; inhibition, % at 8.5 µM; HEK293 NGFI-A luciferase reporter, luminescence; AID 687008; actives 45% (n = 2,500);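 active = mean inhibition over three repeats above a set limit taken from the earlier primary screen, cut at about 38% in these data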;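 also: 100% = cells given the luciferase reporter alone without the COUP-TF2 vector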
Active calls of the source: *; / = no result given.

SMILES	NR5A2 inv ag	COUP-TFII inh	SRC2 inh	SRC3 inh	SRC1 inh	GalR3 antagonist	GalR3 conf	CNG parental	VP16 Luc counter	COUP-TFII conf
COC(=O)c1cc(-c2cc(F)cc(OC)c2)c(=O)n2c1CCC2	/	0.1	6.6	/	/	/	/	/	/	/
O=C(C1CCN(c2ncnc3c2sc2cccc(F)c23)CC1)N1CCOCC1	22.9	22.6	-5.1	0.2	-6.9	-1.4	/	/	/	/
O=C(c1ccc(S(=O)(=O)c2ccc(F)cc2)c([N+](=O)[O-])c1)N1CCCCCC1	29.6	42.7*	39.4	37.4	5.6	43.9*	48.9*	-0.5	18.0*	22.2
Cc1ccc(OCC(=O)Nc2ccc(S(=O)(=O)N3CCCCC3)cc2)c([N+](=O)[O-])n1	8.0	9.2	5.8	-0.1	4.6	-5.7	/	/	/	/
COc1ccc(N/C(N)=N/c2nc(C)cc(C)n2)cc1	15.8	-5.0	23.1	8.3	-0.7	-3.3	/	/	/	/
O=C(Nc1ccc2c(c1)OCO2)OC1CCC12CCCCC2 (stereo not drawn)	/	-34.6	-86.6	/	/	/	/	/	/	/
CC(C)C[C@H](NC1(C(=O)NC2CCCCC2)CCCCC1)C(=O)NCCc1c[nH]c2ccccc12	/	12.3	/	/	/	/	/	/	/	/
Cc1ccc(NC(=O)CSc2ccccn2)cc1S(=O)(=O)N1CCOCC1	5.1	12.7	-18.5	2.9	-3.2	-3.7	/	/	/	/
CC(C)Nc1ccc(Nc2ccnc3cc4ccccc4cc23)cc1	31.7	-18.6	-272.4	31.2	33.8	-2.0	/	/	/	/
CCCN(CCC)C(=O)C(CCC(=O)O)NC(=O)c1ccccc1 (stereo not drawn)	7.3	2.7	15.7	-6.0	3.0	/	/	/	/	/
CSc1ccc(CN2CCN(C(=O)c3ccc([N+](=O)[O-])cc3)CC2)cc1	39.2	70.5*	14.7	23.7	10.3	101.8*	106.4*	-0.3	-2.4	43.6*
COc1cc(C(C)=O)ccc1OCC(=O)Nc1ccc(S(=O)(=O)N2CCCCC2)cc1	0.2	-1.4	-21.3	6.2	7.2	0.4	/	/	/	/
Cc1cccc(Cl)c1NC(=O)N1CCCN(c2nc3ccc(Cl)cc3s2)CC1	14.4	48.8*	6.9	21.6	23.4	82.4*	102.7*	-0.5	-20.2	41.2*
Cc1cc(Cl)c(S(=O)(=O)NC2CCCC2)cc1OCC(=O)NC1CCCCC1	6.4	52.7*	13.5	17.0	16.9	65.6*	46.9*	0.2	2.7	52.7*
COCCCn1c(-c2ccccc2Cl)n[nH]c1=S	26.2	5.7	2.1	-10.0	-1.6	/	5.0	0.2	/	/
COCCn1c(C)cc(C(=O)COc2nc3ccccc3nc2C)c1C	10.1	67.3*	24.7	7.2	0.5	98.5*	84.9*	-0.2	5.8	46.7*
O=C(C(=O)c1cc(Br)ccc1O)c1cc(Br)ccc1O	16.2	39.1*	15.8	17.1	-1.6	87.0*	43.7*	0.8	6.5	10.2
COc1ccc(-c2ccc3oc(-c4ccc(OC)cc4)c(C#CCO)c3c2)cc1	8.0	45.2*	9.5	-128.7	-57.2	95.0*	109.5*	-1.2	-4.6	69.8*
OCCN(CCO)CC(O)COc1ccc(Br)cc1 (stereo not drawn)	4.9	-26.3	-23.2	21.1	13.2	6.8	/	/	/	/
COc1ccc(/C=N/OCC(=O)NC(c2ccccc2)c2ccccc2)cc1OC	57.0	61.2*	12.4	15.2	14.9	89.3*	100.2*	0.1	-5.6	62.3*
Cc1nc2ccccc2cc1OCc1ccc(Cl)cc1	11.0	49.6*	-0.6	-3.8	-15.2	93.7*	94.4*	1.1	-60.9	28.8
O=C(COc1ccc(C(=O)c2ccccc2)cc1)Nc1cccnc1	38.2	65.5*	19.2	3.8	-1.4	97.4*	108.1*	-0.4	5.7	60.2*
COc1ccc(C(=O)CSc2nnc(Cn3cnc4ccccc43)o2)cc1	32.1	60.1*	18.2	16.0	1.7	94.7*	111.4*	-0.5	4.8	40.5*
COCCCn1c(-c2ccc(Cl)cc2)n[nH]c1=S	-13.0	4.5	8.0	3.2	1.4	-2.4	/	/	/	/
NS(=O)(=O)c1ccc(CCNC(=O)CN2CCC(Cc3ccccc3)CC2)cc1	16.6	38.1*	21.5	19.5	17.3	14.7*	6.5	0.2	-4.4	12.2
SMILES	NR5A2 inv ag	COUP-TFII inh	SRC2 inh	SRC3 inh	SRC1 inh	GalR3 antagonist	GalR3 conf	CNG parental	VP16 Luc counter	COUP-TFII conf
CC(=O)N1c2cc(S(=O)(=O)N3CCN(c4ccccc4F)CC3)c(Br)cc2CC1C (stereo not drawn)	/	12.8	19.4	/	/	/	/	/	/	/
Cc1c(C(C)C)c(=O)n(-c2ccc(S(=O)(=O)NCc3ccccc3)cc2)n1C	43.3	63.3*	14.0	-4.6	24.6	90.6*	101.6*	-0.5	7.7	53.2*
CC(=O)c1cccc(NS(=O)(=O)c2ccc(NC(=O)N3CCCCC3)cc2)c1	39.2	56.1*	24.5	31.8	13.8	83.4*	97.0*	-0.2	14.3*	44.0*
CCN(Cc1cn(Cc2ccc(C)cc2)nn1)S(=O)(=O)c1ccccc1Br	/	8.3	19.6	/	/	/	/	/	/	/
COC(=O)C1CN(Cc2cn(Cc3ccc(Cl)cc3)nn2)CCS(=O)(=O)N1Cc1ccccc1 (stereo not drawn)	/	3.5	21.2	/	/	/	/	/	/	/
O=C(c1cc(F)ccc1F)N1CCC(Oc2cccnc2)CC1	/	1.7	-19.1	/	/	/	/	/	/	/
CC1(C)CC(N2CCCCC2)=CC(=[N+]2CCCCC2)C1	55.5	66.5*	10.9	48.1	43.3	47.2*	12.6*	0.4	8.6	50.8*
Cc1ccc(Oc2ccc(C(=O)NCc3ccncc3)cc2)cc1	63.0	74.0*	44.8	16.0	25.9	82.6*	96.6*	-1.4	-7.2	41.3*
Cn1nc(CC(=O)Nc2ccc3c(c2)OCCO3)c2ccccc2c1=O	38.5	68.2*	-2.3	35.2	11.8	100.0*	105.7*	-0.5	-2.2	53.2*
Cc1cc(Br)c(S(=O)(=O)NCc2ccncc2)cc1C	33.4	54.0*	14.5	11.4	13.2	100.8*	105.1*	-0.3	8.4	47.0*
C1=C(CCNc2ncnc3c2[nH]c2ccccc23)CCCC1	42.7	67.0*	2.4	14.0	-7.5	84.1*	98.2*	1.4*	-85.8	47.9*
Cc1ccc(-n2c(SCC(=O)Nc3cccc4ccccc34)nnc2-c2cnccn2)cc1	/	3.7	-18.6	/	/	/	/	/	/	/
CC1CCN(C(=O)c2cccc(S(=O)(=O)N3CCN(c4ccccc4)CC3)c2)CC1	13.2	8.8	-11.8	0.9	-4.6	-0.7	/	/	/	/
